Among the test systems are NCI-H23 lung; NCI-H226 lung; NCI-H322M lung; HOP-62 NSCLC; NCI-H460 lung; HOP-92 NSCLC; NCI-H522 lung; 786-0 renal; COLO 205 colon; DU-145 prostate; K-562 leukemia; MALME-3M melanoma; MDA-MB-231 breast; RXF 393 renal; SF-268 CNS; SF-295 CNS; SF-539 CNS; UACC-257 melanoma; M14 melanoma.
Assay in all cases: NCI-60 one-dose screen, 48 h (100 = growth as untreated, 0 = no growth, -100 = all killed)
Common to all, as to details: 10 µM unless noted

About 83,000 compounds went through this panel and 20% of them were active in at least one assay; those are over-represented in the sample as a whole.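 Cells were grown in 96-well plates and exposed to the test compound at a single concentration for 48 hours; results are reported as percent growth, with values below 10 considered active.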 Unmarked numbers belong to inactive results. Calls of active or inactive are those of the source.

As for `O=c1c2cc(F)ccc2sc2c(NCCCNCCO)nc3ccc(F)cc3c12`, the growth with NCI-H23 lung was 82.5%; with NCI-H226 lung, 84.8%; in the test with NCI-H322M lung, 79.4%; with HOP-62 NSCLC it was 71.5%; with NCI-H460 lung, -32.8% (active); in the test on HOP-92 NSCLC, 4.67% (active). Moreover, the growth with NCI-H522 lung is 60.9%; in the test with 786-0 renal, 64.1%; with COLO 205 colon, 23.3%; with DU-145 prostate, 37.4%; in the test with K-562 leukemia, -33.5% (active); in the test on MALME-3M melanoma, 85.5%. For the same compound, the growth in the test with MDA-MB-231 breast was -7.79% (active); with RXF 393 renal, 63%; in the test on SF-268 CNS, 51.8%; in the test with SF-295 CNS it was 98.6%; with SF-539 CNS, 63.9%; with UACC-257 melanoma, 94%. In the test on M14 melanoma, the growth was 8.53% (active).
On to `CC(=O)OC[C@H]1OC(Sc2sc(C(=O)c3ccc(Br)cc3)c(N)c2-c2nc3ccccc3s2)[C@H](OC(C)=O)[C@@H](OC(C)=O)[C@H]1OC(C)=O` (some centres not stated), for which the growth with NCI-H23 lung is 88.4%; in the test on NCI-H226 lung, 65.6%; in the test on NCI-H322M lung it was 91.8%; in the test on HOP-62 NSCLC it was 91.1%; with NCI-H460 lung, 107%; in the test on HOP-92 NSCLC, 98.3%. Further, the growth in the test on NCI-H522 lung was 94.1%; in the test with 786-0 renal, 94.4%; in the test with COLO 205 colon, 108%; in the test with DU-145 prostate, 110%; in the test with K-562 leukemia, 92.2%; in the test with MALME-3M melanoma, 98.1%. For the same compound, the growth with MDA-MB-231 breast was 80.6%; in the test with RXF 393 renal, 115%; in the test on SF-268 CNS, 93%; with SF-295 CNS, 97.1%; in the test on SF-539 CNS, 95.2%; in the test on UACC-257 melanoma, 104%. For the same compound, in the test with M14 melanoma, the growth was 96.1%.
Turning to `COc1cc(/C=N/NC(=O)c2ccc(C)nc2)cc(OC)c1OC`, the growth in the test with NCI-H23 lung is 102%; in the test on NCI-H226 lung, 85.1%; with NCI-H322M lung it was 90.5%; with HOP-62 NSCLC, 105%; in the test with NCI-H460 lung, 103%; in the test with HOP-92 NSCLC, 90.5%. In addition, the growth was 91.7% in the test with NCI-H522 lung; 34% in the test with 786-0 renal; 108% in the test on COLO 205 colon; 114% in the test on DU-145 prostate; 52.2% with K-562 leukemia; 97.3% in the test on MALME-3M melanoma. In addition, the growth in the test with MDA-MB-231 breast was 107%; in the test with RXF 393 renal it was 90%; in the test on SF-268 CNS it was 104%; in the test with SF-295 CNS, 97.4%; with SF-539 CNS, 97.6%; in the test with UACC-257 melanoma, 74.3%. Also, in the test on M14 melanoma, the growth was 108%.
On to `COc1ccc(C(=O)N=Nc2c(O)n(C)c3ccccc23)cc1`, for which the growth in the test on NCI-H23 lung is 85.3%; in the test on NCI-H226 lung it was 91.1%; in the test with NCI-H322M lung it was 94.4%; in the test on HOP-62 NSCLC it was 97.6%; with NCI-H460 lung, 94%; in the test on HOP-92 NSCLC it was 86.1%. Further, the growth in the test with NCI-H522 lung is 91.5%; in the test on 786-0 renal, 106%; with COLO 205 colon, 106%; in the test with DU-145 prostate, 108%; in the test on K-562 leukemia it was 89.3%; with MALME-3M melanoma it was 103%. Further, the growth in the test on MDA-MB-231 breast was 85.2%; in the test on RXF 393 renal it was 100%; in the test with SF-268 CNS, 95.8%; with SF-295 CNS, 101%; in the test with SF-539 CNS, 89.8%; with UACC-257 melanoma, 106%. The growth in the test on M14 melanoma is 101%.
Take `CC(=O)c1ccc(Nc2nc(C(C)=O)c(C)s2)cc1`: the growth is 96% in the test with NCI-H23 lung; 66.2% with NCI-H226 lung; 82% with NCI-H322M lung; 95.4% in the test on HOP-62 NSCLC; 97.8% in the test on NCI-H460 lung; 102% in the test with HOP-92 NSCLC. Also, the growth in the test with NCI-H522 lung is 87.9%; with 786-0 renal it was 95.8%; with COLO 205 colon it was 109%; in the test with DU-145 prostate, 102%; in the test on K-562 leukemia, 88.7%; in the test with MALME-3M melanoma it was 105%. The growth in the test on MDA-MB-231 breast is 98%; with RXF 393 renal it was 101%; in the test on SF-268 CNS it was 98%; with SF-295 CNS, 98.6%; with SF-539 CNS, 103%; in the test on UACC-257 melanoma, 103%. In addition, the growth in the test on M14 melanoma is 104%.
Regarding `C=CCc1cc(C)ccc1NC(C(=O)NCC(=O)OC)c1ccccc1` (configuration not stated), the growth in the test with NCI-H23 lung was 93.7%; with NCI-H226 lung it was 95.1%; in the test on NCI-H322M lung it was 95.3%; in the test on HOP-62 NSCLC it was 85.5%; in the test with NCI-H460 lung, 116%; in the test on HOP-92 NSCLC it was 103%. The growth was 96.4% with NCI-H522 lung; 94.1% with 786-0 renal; 100% with COLO 205 colon; 112% with DU-145 prostate; 106% in the test on K-562 leukemia; 105% in the test on MALME-3M melanoma. In addition, the growth is 109% in the test with RXF 393 renal; 95% with SF-268 CNS; 92.9% in the test with SF-295 CNS; 94.5% with SF-539 CNS; 104% in the test on UACC-257 melanoma; 96.6% in the test with M14 melanoma.
In the case of `O=C(CCN1C(=O)/C(=C/c2ccc(O)cc2)SC1=S)Nc1ccccc1`, the growth with NCI-H23 lung is 91.9%; in the test on NCI-H226 lung it was 90.9%; with NCI-H322M lung, 95%; in the test on HOP-62 NSCLC, 85.9%; in the test on NCI-H460 lung, 106%; in the test on HOP-92 NSCLC, 89.6%. Besides, the growth was 80.1% in the test with NCI-H522 lung; 105% in the test on 786-0 renal; 125% with COLO 205 colon; 110% with DU-145 prostate; 81.8% in the test on K-562 leukemia; 95.4% in the test with MALME-3M melanoma. For the same compound, the growth in the test on MDA-MB-231 breast is 91.1%; with RXF 393 renal it was 103%; in the test on SF-268 CNS it was 93.5%; with SF-295 CNS, 91%; in the test on SF-539 CNS, 97.8%; in the test with UACC-257 melanoma it was 104%. In the test with M14 melanoma, the growth is 97.4%.

For the origin of these results see PubChem BioAssay (NCI).
